CHO-K1 Ca antag – M1 antagonist counterscreen hit in parental CHO-K1 cells | AID 602250 | ATP-induced calcium, Fluo-8 fluorescence | 360,000 compounds, 0.6% hits | inhibition, % at 3 µM;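 active means inhibition above a per-plate cutoff, the plate's mean sample inhibition plus 3 SD, cut at about 24% in these data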
M1 antag – human M1 muscarinic receptor antagonists, primary screen, CHO-K1 cells, Fluo-8 calcium fluorescence, 1536-well; CHO-K1 hM1, ACh EC80 antagonist; inhibition, % at 3 µM; 360,000 compounds, 1.3% hits;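 active means percent inhibition above its own plate's cutoff, namely the mean of that plate's compound wells plus 3 SD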;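 further: peak over basal fluorescence ratio during 140 s after agonist addition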
Target sequence (P11229 whole entry, looked up): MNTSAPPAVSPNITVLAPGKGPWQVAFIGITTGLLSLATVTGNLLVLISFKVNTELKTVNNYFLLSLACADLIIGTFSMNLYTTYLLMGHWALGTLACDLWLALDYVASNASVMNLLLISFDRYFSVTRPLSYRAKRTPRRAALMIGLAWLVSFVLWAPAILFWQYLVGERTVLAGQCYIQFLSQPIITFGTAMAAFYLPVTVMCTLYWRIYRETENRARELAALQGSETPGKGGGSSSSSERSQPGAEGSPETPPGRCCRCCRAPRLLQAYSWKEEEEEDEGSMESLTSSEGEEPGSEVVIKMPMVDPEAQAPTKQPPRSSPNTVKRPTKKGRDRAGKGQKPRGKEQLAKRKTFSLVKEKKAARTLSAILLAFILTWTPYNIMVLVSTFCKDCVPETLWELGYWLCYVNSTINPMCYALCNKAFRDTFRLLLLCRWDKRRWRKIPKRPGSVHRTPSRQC
CHRM1 agonist – human M1 muscarinic receptor agonists, primary screen, Fluo-8 calcium fluorescence, CHO-K1 cells, HTS; Muscarinic acetylcholine receptor M1 (Homo sapiens), P11229; 360,000 compounds, 0.33% hits; CHO-K1 hM1, agonist mode; 0% DMSO, 100% acetylcholine EC100; AID 588814, 2011; activation, % at 3 µM;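 active means activation above the run's mean compound activation plus 3 SD, cut at about 16% in these data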;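 further: peak over basal fluorescence ratio within a 140 s kinetic read after compound addition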
CHO-K1 Ca ag – counter-screen for M1 agonists: effect in parental CHO-K1 cells. Fluo-8 calcium fluorescence; scaled to maximal ATP response, vehicle zero. AID 602248, 2012. 360,000 compounds, 0.48% hits. activation, % at 3 µM; in the data active means activation above about 15%;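 further: untransfected CHO-K1 host cells lacking M1 receptor as counterscreen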
CHRM1 PAM – human M1 muscarinic receptor positive allosteric modulators, primary screen, CHO-K1 cells, Fluo-8 calcium fluorescence, 1536-well; CHO-K1 hM1, ACh EC20; 0% = ACh EC20, 100% = maximal ACh; 360,000 compounds, 0.088% hits; AID 588819, 2011; activation, % at 3 µM; Muscarinic acetylcholine receptor M1 (Homo sapiens), P11229; in the data active means activation above about 19%, passing the limit was not always enough
M1 PAM parental – nonselective calcium activators in parental CHO-K1 cells, primary screen, counter-screen for M1 PAM project, cell-based, Fluo-8 calcium fluorescence, full deck, 1536-well; ATP EC20; 0% at ATP EC20, 100% at ATP max; activation, % at 3 µM; 360,000 compounds, 0.02% hits; AID 602247, 2012;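 active means activation above the run cutoff, the mean activation of all test compounds plus 3 SD, cut at about 40% in these data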;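 further: peak over basal fluorescence ratio in a 140 s read after ATP addition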
Large screens that a line does not name were inactive; ! = repeats disagree. Shown are actives, neighbours in structure and some others; about 2.4% of the full set was active somewhere.

COC(=O)c1c(C)[nH]c(C(=O)C(C)OC(=O)c2cc(C)oc2C)c1C (stereo not drawn)	M1 antag 28
Cc1ccc(OCCn2c(=O)sc3ccccc32)cc1	none
CCN(CC)CCNc1ccnc2cc(Cl)ccc12	none
Cc1cc(=O)[nH]c(=S)n1-c1ccccc1	none
COc1cccc(C(NC(C)=O)c2nc(-c3ccc(C)c(C)c3)cs2)c1 (stereo not drawn)	CHO-K1 Ca antag 26
CCc1ccc(NC(=O)CSc2nnc(CNC(=O)c3ccco3)o2)cc1	none
O=C(Nc1cccc(-c2nc3ncccc3o2)c1)c1cc2ccccc2o1	CHO-K1 Ca antag 25.9
CCOCCCn1c(SCC(=O)Nc2ccccc2)nc2ccccc2c1=O	CHO-K1 Ca antag 35
O=C(Nc1c(F)cc(F)cc1Br)c1cc(-c2ccccc2)on1	none
COc1cccc(NC(=O)CCc2nc(-c3ccccc3F)no2)c1	none
CCCCCC(=O)Nc1ccc(N2CCN(CC)CC2)c(Cl)c1	M1 antag 68.5
COc1ccc(CCNC(=O)c2ccc(CN3CCC(Cc4ccccc4)CC3)cc2)cc1	none
COC(=O)c1ccc(/C=N/OCC(=O)NC2CCCC(C)C2C)cc1 (stereo not drawn)	M1 antag 30.6
FC(F)C(F)(F)c1cc(-c2ccc(Cl)cc2)n[nH]1	CHO-K1 Ca ag 18.1
Cc1ccccc1CN1CCN(Cc2ccc3cccc(F)c3n2)CC1CCO (stereo not drawn)	none
CCOC(=O)Cn1c(COc2ccccc2OC)[n+](C)c2ccccc21	none
Cc1noc(C)c1NC(=O)Nc1ccc2c(c1)C(=O)N([C@H](C)CO)C[C@@H](C)[C@@H](CN(C)S(=O)(=O)c1cn(C)cn1)OCCCC[C@H](C)O2	CHO-K1 Ca antag 26
O=[N+]([O-])c1cc([N+](=O)[O-])c(Oc2cccc3ccccc23)cc1NN1CCCCC1	CHRM1 PAM 30
CN(C)Cc1ccc(F)cc1Sc1ccc(Cl)cc1Cl	M1 antag 52
CC(=O)Nc1ccc(NC(=O)COC(=O)COc2ccc3ccccc3c2)cc1	none
Cc1ccc(C2(c3noc(CN(C)Cc4ccccn4)n3)CCCC2)cc1	M1 antag 38.2
Cc1cc(C)cc(NC(=S)N2C3CCCC2CC(NC(=O)C2CC2)C3)c1 (stereo not drawn)	M1 antag 27
CN(C)c1ccc(C=NNc2nc3c([nH]2)c(=O)n(C)c(=O)n3C)cc1	M1 antag 24.3
CCc1nn(C(C)C(=O)NCCN2CCCCCC2)c(=O)c2cc3occc3n12 (stereo not drawn)	M1 antag 38
Cc1c(Cl)cccc1NC(=O)CCN1CCCCC1	none
CC1CCCC(C)N1C(=O)COC(=O)c1cc(F)c(F)cc1Cl (stereo not drawn)	M1 antag 28
CCCCn1c(N)c(N(CC(C)C)C(=O)CCS(=O)(=O)c2ccc(C)cc2)c(=O)[nH]c1=O	none
COCc1cc(C)nc(SCC[N+](C)(C)CC(=O)Nc2cccc(C(F)(F)F)c2)c1C#N	M1 antag 40
COC(=O)c1ccc(CNC(=O)C2CCC(=O)N(CCCc3ccccc3)C2)cc1 (stereo not drawn)	none
COc1ccc(C(=O)NCCCN2CCCC2=O)cc1S(=O)(=O)N1CCOCC1	none
Clc1cccc(CNc2ccn3nc(-c4ccco4)cc3n2)c1	CHO-K1 Ca antag 26
CC1CCCCN1CC(=O)Nc1ccc(Oc2ccccc2)cc1 (stereo not drawn)	M1 antag 69
O=C(CCCSc1nc2ccccc2[nH]1)NCc1ccc(Cl)cc1	none
O=C(NCc1cccs1)c1cc(-c2ccc(O)cc2)on1	CHRM1 agonist 17
Cc1nc2ccccc2c(=O)n1/N=C/c1cn[nH]c1-c1ccccc1	none
Clc1ncnc2c1oc1ccccc12	none
CN(C)CCCNc1ncnc2scc(-c3ccccc3)c12	M1 antag 48
CCn1c(Cc2ccccc2)n[nH]c1=S	none
O=C(c1cccs1)N1CCN(C23CC4CC(CC(C4)C2)C3)CC1	M1 antag 72.0
Cc1ccc(CNC(=O)Nc2ccc(F)cc2)n1C	none
CCC(=O)c1ccc(OCC(O)CNCCc2ccc(Cl)cc2)cc1 (stereo not drawn)	CHO-K1 Ca ag 15
COc1ccc(CCNc2cc(C)nc3c(-c4ccccc4)cnn23)cc1OC	none
CN(C(=O)c1ccc(NC(=O)Cc2ccccc2)cc1)c1ccccc1	none
CC(C)CN(C(=O)COC(=O)CSc1ccccc1F)c1c(N)n(Cc2ccccc2)c(=O)[nH]c1=O	CHO-K1 Ca antag 61
Cc1cc(/C=N/n2cnnc2)c(C)n1-c1ccc(OCc2ccccc2F)cc1	M1 antag 45
Cc1cc(Cl)ccc1NC(=S)N1CCN(Cc2ccccc2)CC1	none
CC1CN(C(=O)COC(=O)/C=C/c2ccccc2)CC(C)O1 (stereo not drawn)	M1 antag 29
NCCCCNCCCN	CHRM1 agonist 79.3
C[n+]1c(/C=C/c2ccc(O)cc2)ccc2ccccc21	none
COc1cc(/C=N/NC(=O)c2ccccn2)ccc1OC(=O)c1ccccc1Br	CHO-K1 Ca antag 27
COc1ccc(CC2(CO)CCN(Cc3cnn(-c4ccccc4)c3)CC2)cc1	none
O=C(Nc1ccc(S(=O)(=O)N2CCOCC2)cc1)c1ccccc1Br	none
CCOC(=O)c1ccc(NC(=S)N2CCSC2c2ccc(Br)cc2)cc1 (stereo not drawn)	M1 antag 33.5, CHRM1 agonist 33.7
O=C1[C@@H](Oc2ccccc2)[C@@H](c2cnc3ccccc3c2)N1c1ccccc1	M1 antag 30
CN(C)S(=O)(=O)c1cccc(C(=O)NCC(=O)NC2CCN(Cc3ccccc3)CC2)c1	M1 antag 34
C[C@H](CO)N1C[C@H](C)[C@@H](CN(C)S(=O)(=O)c2cn(C)cn2)Oc2ccc(NC(=O)Nc3ccccc3)cc2C1=O	none
Cc1ccc(NC(=O)c2cc(S(=O)(=O)N3CCOCC3)cn2C)cc1Cl	none
Cc1cccc(/C(N)=N/OC(=O)CCc2ccccc2)c1	M1 antag 31.5
Cc1ccc(C(=O)NNC(=O)c2cccc(C)c2)cc1	none
